The full list was thinned out, with hits kept by preference.
Pf Dd2 inh: inhibitors of Plasmodium falciparum Dd2 growth; 4.3% of 120,000 active; Potency, µM (series often up to 28.9 µM), for the others: at the highest dose activity, negative = inhibition, hits mostly inhibitors; P. falciparum Dd2 growth, SYBR Green, 72 h; AID 1347417; active = well fitted inhibition curve with a large enough effect;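 note: plate controls were DMSO vehicle for no effect and reference drug for full effect; nearly all actives have a fitted effect of over 65% in size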
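Infected erythrocytes (Dd2, 0.3% parasitemia, 2.5% hematocrit final) are added to compound in RPMI-1640/Albumax II medium, grown 72 h at 37C in low oxygen, then lysed with saponin/Triton-X containing SYBR Green and read by fluorescence.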
* = called active by the depositor; [ ] = dose if it differs, or a comment. Potency is the fitted concentration of half-maximal effect.

Screening COCC(=O)N[C@@H]1CN(Cc2cccc(C#N)c2)C[C@H]1CO returned Pf Dd2 inh 23%.
`COc1cc(OC)c(OC)cc1CN1CCc2nc(N3CCN(c4ncccn4)CC3)ncc2C1` gave Pf Dd2 inh 7.9µM*.
Screening CCN(Cc1c(O)cccc1OC)CC1CCN(CCc2ccccc2C)CC1 returned Pf Dd2 inh 16µM*.
Screening COCCn1c(C)cnc1CC1CCCN(S(=O)(=O)c2cccc(F)c2)C1 (configuration not stated) returned Pf Dd2 inh 8.9µM*.
Screening COC(=O)c1cc2sccc2n1Cc1ccccc1 returned Pf Dd2 inh 31%.
For CCC(=O)Nc1ccc2nc(SCCOc3ccccc3)sc2c1 the results were Pf Dd2 inh inactive.
Screening O=C(CN1C(=O)C2(SCC(=O)N2c2ccc(F)c(F)c2)c2ccccc21)Nc1cccc(Cl)c1 (configuration not stated) returned Pf Dd2 inh 13µM*.
`Cc1sc2cc(C(=O)NCc3ccncc3)[nH]c2c1CN1CCCCC1` gave Pf Dd2 inh inactive.
Screening Cc1ccc(Cn2ccnc2SCC(=O)NC2CCCC2)cc1 returned Pf Dd2 inh 93%.
Cc1ccc(N2C(=O)CSC23C(=O)N(CC(=O)NCCc2ccccc2)c2ccccc23)cc1 (configuration not stated) was read as Pf Dd2 inh -15%.
`CCN(CCCNC(=O)c1cc(Nc2ccccc2OC)nc2ccccc12)c1cccc(C)c1` gave Pf Dd2 inh 11µM*.
`O=C(c1ccc2c(c1)OCO2)N1CCC(N2CCCOC2=O)CC1` gave Pf Dd2 inh 4%.
O=C(Cc1ccccc1F)N1CCC(Oc2ncccc2C(=O)N2CCCCC2)C1 (configuration not stated) was read as Pf Dd2 inh -12%.
O=C1NCc2ccccc2CC12CCN(Cc1cnc3ccccc3c1)C2 (configuration not stated) was read as Pf Dd2 inh -20%.
`COc1ccccc1N1CCN(C(=O)CC[C@]23CC[C@](C)(O)C[C@H]2C(C)(C)C[C@@H]3NC(=O)C2CC2)CC1` gave Pf Dd2 inh -6%.
COc1cc(OC)c(C2C(C(=O)Nc3ccccc3)=C(C)Nc3ncnn32)cc1OC (configuration not stated) was read as Pf Dd2 inh 4%.
For CCc1ccc(NC(=O)c2ccc3c(c2)N(Cc2ccc(C)cc2)CCS3)cc1 the results were Pf Dd2 inh 8.9µM*.
`Cc1ccc(Cn2nc3n(c2=O)-c2cc(Cl)ccc2OC3)cc1` gave Pf Dd2 inh 15%.
For CCN(CC)c1ccc(CN(C(=O)Cc2coc3ccc(C)cc23)C2CCS(=O)(=O)C2)cc1 (configuration not stated) the results were Pf Dd2 inh 13µM*.
For O=C(c1cccs1)N1CCCC1c1nc(C2CCOCC2)no1 (configuration not stated) the results were Pf Dd2 inh -15%.
Screening CCOCc1nc(C2CCCN(C(=O)c3ccc(OC)cc3)C2)no1 (configuration not stated) returned Pf Dd2 inh inactive.
For Cc1nc(N2CCC(C(=O)NCc3ccc4c(c3)OCO4)CC2)cc(C(F)(F)F)n1 the results were Pf Dd2 inh -16%.
`CC1=C(C(=O)Nc2ccccc2)C(c2ccc(O)cc2)n2nc(SCc3ccccc3)nc2N1` (configuration not stated) gave Pf Dd2 inh 5%.
For Cc1ccc(NC(=O)N2CCC(Oc3ncccc3C(=O)N(C)C)C2)c(C)c1 (configuration not stated) the results were Pf Dd2 inh inactive.
CN1C(=O)c2[nH]nc(-c3ccc(F)cc3)c2C1c1cccc(O)c1 (configuration not stated) was read as Pf Dd2 inh -5%.
For CC[C@H]1CN2CC[C@H]1C[C@@H]2CNC(=O)COCC(=O)O the results were Pf Dd2 inh 14%[44.1 µM].
Screening Cc1cc(C)cc(NC(=O)CN2C(=O)CSc3ccc(S(=O)(=O)N(C)C)cc32)c1 returned Pf Dd2 inh -5%.
Screening COc1ccc(C2Cn3nnc(-c4noc(C5CCCCC5)n4)c3CO2)cc1 (configuration not stated) returned Pf Dd2 inh -1%.
Cc1ccc(C(=O)N2CCC3(CC2)CC(c2ccccc2)C(=O)N3C)s1 (configuration not stated) was read as Pf Dd2 inh inactive.
`COc1ccccc1CN(Cc1ccccc1OC)C[C@@H]1C=C(C)[C@H](Cc2nc3c(C)cccc3[nH]2)C[C@H]1C(C)C` gave Pf Dd2 inh -8%.
For COC1CCC12CCN(C(=O)NC1CCCCC1)CC2 (configuration not stated) the results were Pf Dd2 inh -14%.
O=C(c1ccco1)N(Cc1cccnc1)c1nc2c(F)cccc2s1 was read as Pf Dd2 inh inactive.
Screening CNC(=O)C1CCC(Cn2c(=O)c3sccc3n(Cc3ccc(F)cc3)c2=O)CC1 (configuration not stated) returned Pf Dd2 inh -12%.
COc1ccc(CC(=O)Nc2sc3c(c2C(=O)Nc2c(C)cccc2C)CCCCC3)cc1 was read as Pf Dd2 inh 9%.
O=C1N(CCc2ccccc2)CCOC12CCN(Cc1ccc(F)c(Cl)c1)CC2 was read as Pf Dd2 inh -10%[44.1 µM].
For Cc1ccc(-n2cc(CN3CCCCC3C(N)=O)c(-c3cccc(C)c3)n2)cc1 (configuration not stated) the results were Pf Dd2 inh 11µM*.
Screening CN1CCC2(C1)CN(Cc1ccccc1)c1ccc(C(=O)NCc3cccs3)cc12 (configuration not stated) returned Pf Dd2 inh 7.1µM*.
`O=C(COc1cccc(-c2nnc3n2CCCC3)c1)NCc1ccc(F)cc1` gave Pf Dd2 inh -9%.
For O=C(CN1C(=O)NC2(CCCCC2)C1=O)Nc1ccc(Cl)cc1 the results were Pf Dd2 inh -21%.
`O=C1CCCN1CCCN1C(=O)[C@@H]2C[C@@H](O)CN2C2(CN(Cc3c[nH]c4ccccc34)C2)C1=O` gave Pf Dd2 inh 1%.
Screening Cc1cc(-c2cc3[nH]ccc3c(C(=O)NCc3c(C)cc(C)[nH]c3=O)n2)ccn1 returned Pf Dd2 inh -22%[44.1 µM].
Screening COc1ccc(-c2nc3cc(C)ccc3cc2CN2CCN(C)C(CCO)C2)cc1 (configuration not stated) returned Pf Dd2 inh 10µM*.
CCOc1ccc(S(=O)(=O)N(CC(=O)NCc2ccccc2OC)c2ccccc2)cc1 was read as Pf Dd2 inh 9%.
`O=C1Nc2ccccc2CC12CCCN2Cc1ccc(Cl)cc1` (configuration not stated) gave Pf Dd2 inh 6%.
Cn1c(=O)c2c(nc(CN3CCN(c4ccccc4F)CC3)n2Cc2ccccc2F)n(C)c1=O was read as Pf Dd2 inh 23%.
`COc1cc(-c2noc(-c3nnn(-c4ccc(Cl)cc4)c3C)n2)cc(OC)c1OC` gave Pf Dd2 inh -6%.
CCn1ncc(CN2CCCC23CCN(c2ccc(C(F)(F)F)cn2)CC3)c1C was read as Pf Dd2 inh 10µM*.
COc1cccc(N2C(=O)NC(=NC3CCCCC3)C23CCCN(C(=O)c2ccccc2OC)C3)c1 (configuration not stated) was read as Pf Dd2 inh -18%.
`COCc1cc(=O)n(CC(=O)Nc2cccc(Cl)c2C)c(N2CCOCC2)n1` gave Pf Dd2 inh inactive.
Cc1ccccc1CN1CC[C@@H]2OCC(=O)N(c3ccccc3)[C@H]2CC1 was read as Pf Dd2 inh -17%[44.1 µM].
Cc1ccc(S(=O)(=O)N2CCCC2C(=O)Nc2ccc(Br)cc2)cc1 (configuration not stated) was read as Pf Dd2 inh 2%.
Screening Fc1ccc(Nc2nc(-c3ccccc3)no2)cc1 returned Pf Dd2 inh inactive.

Screening results deposited in PubChem BioAssay by National Center for Advancing Translational Sciences (NCATS).
